Measurements from the supplement of paper PMC3334620.
In all, about 33,000 sequences were measured (“E-score (-0.5 to 0.5)”: median about -0.056, highest 2% from about 0.38 on). Shown is part of a subset that was picked to be rich in the highest values.

Molecular target: Stb4 (UniProt P50104)
Assay: PBM E-score (8-mer binding enrichment) (E-score (-0.5 to 0.5)); higher = stronger / more preferred TF binding
Details: protein concentration: 200 nM; construct: GST-DNA-binding domain
Procedure: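 Universal 'all 10-mer' protein binding microarrays (Agilent AMADID 015681) probed with GST-tagged S. cerevisiae TFs (full-length or DBD) made by in vitro transcription/translation (PURExpress), about 100-200 nM. Bound TF was detected with fluorescent anti-GST. Each ungapped 8-mer (which stands for itself and its reverse complement) is scored by the PBM enrichment score (E-score), a modified Wilcoxon-Mann-Whitney statistic from -0.5 to +0.5, computed with the Universal PBM Analysis Suite. Scale: above 0.35 generally sequence-specific binding.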

UniProt P50104, sequence (P50104 whole entry): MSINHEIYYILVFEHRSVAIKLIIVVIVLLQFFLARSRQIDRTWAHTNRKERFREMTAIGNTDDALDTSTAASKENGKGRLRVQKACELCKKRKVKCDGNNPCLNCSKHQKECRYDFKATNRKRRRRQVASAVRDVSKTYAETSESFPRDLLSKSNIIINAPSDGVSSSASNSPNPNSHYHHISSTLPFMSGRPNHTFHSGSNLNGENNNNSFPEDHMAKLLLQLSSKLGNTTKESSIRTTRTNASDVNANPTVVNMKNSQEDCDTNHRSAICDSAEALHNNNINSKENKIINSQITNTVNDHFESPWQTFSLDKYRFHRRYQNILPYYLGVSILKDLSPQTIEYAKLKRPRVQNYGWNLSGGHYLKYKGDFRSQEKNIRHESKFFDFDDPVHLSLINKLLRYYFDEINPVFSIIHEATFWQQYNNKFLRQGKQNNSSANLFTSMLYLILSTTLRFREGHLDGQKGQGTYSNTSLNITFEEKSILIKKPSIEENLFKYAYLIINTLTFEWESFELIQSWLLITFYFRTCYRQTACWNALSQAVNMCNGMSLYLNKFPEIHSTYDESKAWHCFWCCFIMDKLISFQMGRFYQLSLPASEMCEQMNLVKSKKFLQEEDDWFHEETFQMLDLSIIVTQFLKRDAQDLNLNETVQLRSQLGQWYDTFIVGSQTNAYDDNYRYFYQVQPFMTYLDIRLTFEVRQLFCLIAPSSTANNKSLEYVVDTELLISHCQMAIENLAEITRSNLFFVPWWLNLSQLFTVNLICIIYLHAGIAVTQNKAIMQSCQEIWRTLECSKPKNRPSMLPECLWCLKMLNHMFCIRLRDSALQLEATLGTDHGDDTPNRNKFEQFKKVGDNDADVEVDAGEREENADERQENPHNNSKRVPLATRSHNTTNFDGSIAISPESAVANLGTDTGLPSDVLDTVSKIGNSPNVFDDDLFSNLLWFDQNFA

| Sequence | PBM E-score |
| --- | --- |
| TCCGACCA | 0.388 |
| CCACTGGG | -0.231 |
| GCGGATCC | 0.301 |
| CTCGGAGA | 0.406 |
| GCCTACCC | 0.0606 |
| ACTTTCCT | -0.22 |
| CGATTTGA | -0.0548 |
| CGGAATTA | 0.401 |
| AGGGCCCG | 0.205 |
| ATTCCGAC | 0.416 |
| AGCCGATG | 0.321 |
| TCCGAACA | 0.447 |
| AGCGCTCA | -0.191 |
| GGGATCTA | 0.0821 |
| ATGACCCA | -0.283 |
| ACCGAGGG | 0.27 |
| GCGAGAAC | -0.021 |
| AAGACTGA | -0.25 |
| GATCCGGC | 0.396 |
| CCTCGGGA | 0.444 |
| TATGAAGA | -0.0238 |
| ACGGATAT | 0.407 |
| ATCGGGTG | 0.366 |
| ATTCACAA | -0.0973 |
| AGCCGGCA | 0.316 |

| Sequence | PBM E-score |
| --- | --- |
| CGGAACGA | 0.399 |
| ACTTCGGC | 0.392 |
| ACGGATCG | 0.315 |
| CTTCGGCA | 0.443 |
| CCCGGGAC | 0.387 |
| ATTTCCCA | -0.0128 |
| CCACCACG | -0.109 |
| CAATTTGA | -0.046 |
| CCTCGGGC | 0.288 |
| CAGGATCG | 0.0947 |
| ATCTTGTA | -0.0999 |
| TCAGATCA | -0.235 |
| TGGGATAA | -0.182 |
| GAATCCGC | 0.206 |
| AGTGACAT | -0.243 |
| AGCTCGGG | 0.443 |
| AGTCCCCA | -0.364 |
| AGGTTCAT | -0.128 |
| AATCCCGC | 0.225 |
| ACTGGGCT | -0.0497 |
| GAGACGCA | 0.0275 |
| AAGCCATG | -0.117 |
| AGTCGCAT | -0.137 |
| GCCCCGAA | 0.31 |
| CGTCCTGA | -0.249 |

| Sequence | PBM E-score |
| --- | --- |
| CGGTAAAA | 0.346 |
| AGAGATTC | -0.00647 |
| GAAGCCCA | -0.1 |
| CAATGCGG | 0.0433 |
| GAGGAGGC | -0.196 |
| ATTTTCCG | 0.424 |
| ATTCTTTC | -0.0171 |
| CGAGATAG | 0.00411 |
| TCGAGAAA | -0.141 |
| CTGAAATC | -0.0865 |
| GTTCTCGA | -0.166 |
| ACGGATAC | 0.407 |
| CGGGTTTA | 0.389 |
| TCGGAAAA | 0.451 |
| CACGGCAA | 0.199 |
| GGGTCTCA | 8e-05 |
| ACGTCGGG | 0.349 |
| ACCTACGA | -0.199 |
| CCCGGATC | 0.385 |
| CCACCGCG | -0.00158 |
| GAGAAATA | 0.0451 |
| GCCCGACA | 0.187 |
| CCGATACG | 0.307 |
| CAGGAATC | -0.0371 |
| CCCGAAAA | 0.428 |

| Sequence | PBM E-score |
| --- | --- |
| AGCCGGAC | 0.239 |
| GGTCCCTA | -0.115 |
| ACGTCCCT | -0.32 |
| AACTCCGG | 0.352 |
| AGTTTCGC | 0.0157 |
| ATGCCGCA | 0.0956 |
| ACATTGCT | -0.233 |
| TAACCGCA | 0.154 |
| ATCTTCGC | 0.016 |
| CTTTCCGA | 0.463 |
| AATTCGTA | 0.0882 |
| ATGGCTAA | -0.0251 |
| TCTAAAAA | 0.0389 |
| TCGGGTCA | 0.427 |
| AGAGGATG | -0.0042 |
| CACGGAGC | 0.174 |
| TTTCGAAA | -0.307 |
| GAACAGGA | -0.0169 |
| ACACCAAT | 0.00344 |
| AACCTCGT | -0.062 |
| CACCGGAG | 0.125 |
| ATTAGCAC | 0.00903 |
| AGTCTCGA | -0.0187 |
| CGCCGAAA | 0.34 |
| ATGGGCTA | -0.084 |

| Sequence | PBM E-score |
| --- | --- |
| CCATTGAC | -0.243 |
| GGGATATA | 0.168 |
| CGAGCCAA | 0.00699 |
| CTCGGAAA | 0.479 |
| AGTCAGCC | -0.161 |
| GCCTCGAA | -0.0521 |
| GTCCGAGA | 0.378 |
| CCGGAAAC | 0.394 |
| AGGGTAAA | 0.0281 |
| AGGGTATC | -0.0302 |
| AGTCGGCC | 0.168 |
| CATTTCCC | 0.18 |
| AGGCAGTC | -0.144 |
| CAGCATCC | 0.121 |
| AAAAGATT | -0.0765 |
| CATCGGTA | 0.345 |
| GCCGACGA | 0.285 |
| CCAGCCGA | 0.322 |
| ATTGGGGA | -0.245 |
| AGACCCGC | 0.174 |
| CTTCGGAA | 0.485 |
| AATCTCGG | 0.434 |
| CATTCTCA | 0.0317 |
| ATATCCGA | 0.482 |
| AGTTTAAT | -0.111 |

| Sequence | PBM E-score |
| --- | --- |
| ATAACCGG | 0.281 |
| GTCTCCGA | 0.352 |
| CTCCGATA | 0.275 |
| CCGAGGGA | 0.386 |
| CAGCTCGG | 0.392 |
| GCGGGTAA | 0.325 |
| ATGCTGAG | -0.229 |
| ACCGAAAA | 0.337 |
| ATGTCGGC | 0.138 |
| AAGCTCGA | 0.0225 |
| CGGGTAAG | 0.336 |
| CGCGGCCG | 0.136 |
| TCGGGACA | 0.408 |
| GGGAAATA | 0.157 |
| CGCGACTC | -0.0117 |
| GTCTAAAA | -0.0585 |
| AGACTGGC | -0.17 |
| GGGGAAGA | -0.186 |
| ACCGAAAC | 0.372 |
| AGCCGTAT | 0.0974 |
| AGATTTAG | -0.0774 |
| AAATTCGC | 0.0337 |
| AGGATACA | -0.261 |
| AGACGAAG | -0.0901 |
| ACCGAATA | 0.215 |

| Sequence | PBM E-score |
| --- | --- |
| CAGAGGGC | -0.151 |
| GTAACCTA | 0.0635 |
| GGTCCGGA | 0.34 |
| AATCCGGA | 0.363 |
| CCGGGATC | 0.384 |
| ATTTTCCC | 0.0682 |
| CATACAGA | -0.0776 |
| GTCGGGAA | 0.377 |
| GTATCGGA | 0.39 |
| CACTCGGA | 0.422 |
| AATGGTTG | 0.02 |
| GCTTCGTA | -0.25 |
| ACGCCATA | -0.131 |
| GGCGAACC | -0.0255 |
| GTGTGAAC | 0.0138 |
| AAGTCGGG | 0.306 |
| TATCCAAA | -0.184 |
| AATCGAAT | 0.00368 |
| CGGGCCGC | 0.309 |
| GTTGGAAA | 0.0285 |
| CAGAGCCG | 0.237 |
| ATTAGAGG | 6e-05 |
